Screening data (PubChem BioAssay)
Hsp90 Hop PPI = changes Hsp90-Hop TPR2A binding signal, up or down. AlphaScreen TPR2A-His6 binding biotin-Hsp90 C-terminal peptide. Potency, µM (titrated, usually from 57 µM). 0.44% of 71,000 active; active means well fitted curve in either direction with a large enough effect; inconclusive means small, poorly fitted or top-dose-only effect, or another doubt
Luciferase inh = blocks Photinus pyralis firefly luciferase activity; purified firefly luciferase, luminescence, 8 min; Potency, µM (titrated, usually from 57.1 µM), hits mostly inhibitors; 2.2% of 72,000 active; further: nearly all actives have a fitted effect of over 40% in size
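qHTS concentration-response profiling: light output of P. pyralis luciferase with luciferin and 10 uM ATP, imidazole buffer pH 7.2. Read by luminescence after 8-min room-temperature incubation.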
ALOX15 inhib = blocks human 15-lipoxygenase activity; Potency, µM (doses to about 57.1 µM), hits mostly inhibitors; purified 15hLO-1, xylenol orange hydroperoxide absorbance; 1.4% of 74,000 active; P16050; AID 887; further: nearly all actives have a fitted effect of over 55% in size
Target sequence (P16050 whole entry, looked up): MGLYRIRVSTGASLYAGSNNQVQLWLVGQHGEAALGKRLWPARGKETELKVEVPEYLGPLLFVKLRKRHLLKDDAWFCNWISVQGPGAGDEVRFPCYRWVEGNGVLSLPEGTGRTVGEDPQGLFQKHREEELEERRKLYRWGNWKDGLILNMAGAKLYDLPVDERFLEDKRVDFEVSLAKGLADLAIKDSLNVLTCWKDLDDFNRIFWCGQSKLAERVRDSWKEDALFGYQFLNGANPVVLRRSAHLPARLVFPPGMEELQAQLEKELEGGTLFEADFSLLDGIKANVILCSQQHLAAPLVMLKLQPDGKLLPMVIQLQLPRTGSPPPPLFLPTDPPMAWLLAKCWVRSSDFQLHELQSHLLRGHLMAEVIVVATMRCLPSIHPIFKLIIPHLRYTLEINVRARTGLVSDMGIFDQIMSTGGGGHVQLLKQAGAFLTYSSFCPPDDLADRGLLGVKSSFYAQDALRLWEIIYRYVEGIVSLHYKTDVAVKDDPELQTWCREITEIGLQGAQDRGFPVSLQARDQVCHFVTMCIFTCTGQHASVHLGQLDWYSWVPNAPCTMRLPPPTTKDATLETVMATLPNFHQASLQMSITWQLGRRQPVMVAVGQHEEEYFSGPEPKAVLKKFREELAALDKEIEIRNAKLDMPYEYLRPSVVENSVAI
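Compounds were preincubated 15 min at room temperature with 40 nM purified human enzyme (25 mM Hepes pH 7.5, 0.01% Triton X-100); 50 uM arachidonic acid reacted 6 min. Fe-xylenol orange detection, 30 min, absorbance ratio 573/405 nm.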
Tau fil binding = tau filament binding | P10636 | recombinant tau filaments, thioflavin S fluorescence, 15 h; filaments grown with octadecylsulfate alongside compound | Potency, µM (titrated, usually from 57.1 µM) | 2% of 71,000 active;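 further: actives lower thioflavin S fluorescence by blocking filaments or displacing dye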
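Assay mix: 1 uM His-tagged tau, 30 uM sodium octadecylsulfate, thioflavine S dye in HEPES/NaCl/DTT buffer. Compound is added prior to the inducer. Fluorescence after 15 h at 37 C.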
PK Bst = pyruvate kinase (B. stearothermophilus) modulation. Potency, µM. 1.2% of 51,000 active. purified pyruvate kinase, luminescence ATP production; ribose 5-phosphate activator present at AC10; in the data active means potency below about 11 µM; inconclusive means mostly about 12 µM to 25 µM;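 the screen sought inhibitors and activators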
ERK AVP inh = blocks ERK signaling stimulated by vasopressin; HEK293-V1b, vasopressin-stimulated pERK AlphaScreen; Potency, µM (titrated, usually from 57.5 µM), actives largely listed as inhibitors; 0.99% of 72,000 active; further: nearly all actives have a fitted effect of over 55% in size
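qHTS, compounds titrated on V1b-expressing HEK293 cells. Preincubation 30 min at 37C, vasopressin 25 nM for 5 min, lysis 10 min, bead incubation 5 hr at room temperature.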
Of the large screens only hits and unclear results are named; the others gave an inactive call; ! = a repeat was not active. Sampled rows, rich in hits. Any-hit rate of the full collection: about 6.1%. Unless noted, the call rests on the fitted dose curve; in most records, active means well fitted curve in the direction sought with a large enough effect; inconclusive means small, poorly fitted or top-dose-only effect, or another doubt; inactive means no such curve, though single readings can be large; an effect the other way counts as inactive or inconclusive.

Cc1ccc2nc(NCc3ccccc3)[nH]c2c1	Luciferase inh 10µM (no result: Hsp90 Hop PPI, ALOX15 inhib, Tau fil binding, ERK AVP inh)
Cc1ccc(-c2cn3c(n2)CCCC3)cc1	none
O=C(Nc1cc(NC(=O)c2ccccc2)c(C(=O)O)cc1C(=O)O)c1ccccc1	none (no result: Hsp90 Hop PPI, Luciferase inh, Tau fil binding, PK Bst)
O=C(c1cccc(F)c1)N1CCC2(CC1)CCN(c1cccc(-c3ccccc3)c1)CC2	Tau fil binding 25µM (no result: PK Bst)
CCC1=C2CC[C@H]3C(=O)NC(=O)[C@H]3[C@H]2[C@@]2(Cc3ccccc3)C(=NCc3ccccc3)OC(=O)N2C1=O	none (no result: Hsp90 Hop PPI, Luciferase inh, ALOX15 inhib, Tau fil binding, PK Bst)
CC(C)c1ccccc1S(=O)c1ccccc1C(C)(C)O (stereo not given)	none (no result: PK Bst)
c1cncc(CNc2ncncc2-c2cccnc2)c1	none (no result: PK Bst)
C=CC[C@@H]1C=C[C@@H](O/N=C2/C[C@@H](O)[C@@H](O)[C@@H]3[C@@H]4C(=O)N(CC)C(=O)[C@H]4CC[C@@H]23)[C@@H](CO)O1	none (no result: Hsp90 Hop PPI, Tau fil binding, PK Bst)
c1ccc2c(c1)nc(-c1ccncc1)n1nnnc21	PK Bst 8.9, ERK AVP inh inconclusive
COc1ccc(CNc2cc(-c3ccccc3CN(C)C)ncn2)c(OC)c1	none (no result: PK Bst)
CCOc1ccc(OCc2cccc(C(=O)N3CCOCC3)c2)cc1	Luciferase inh 5.01µM, PK Bst 8.48
COc1ccc(-n2c(=O)c(-c3ccc(Cl)cc3)nc3cnc(N4CCOCC4)nc32)cc1	none (no result: PK Bst)
Cn1c(=O)[nH]c(=O)c2c1nc(N(CCO)Cc1ccccc1)n2CCCc1ccccc1	none (no result: PK Bst)
COc1ccc(Nc2cc(C(=O)NCCCN3CCN(C)CC3)c3ccccc3n2)c(OC)c1	Tau fil binding 13µM (no result: PK Bst)
O=C1CCCC=C1[C@H](CCc1ccccc1)OC(=O)c1ccc(Br)cc1	none (no result: Hsp90 Hop PPI, Tau fil binding, PK Bst)
O=C(O)C1Nc2c(C(=O)N3CCOCC3)cccc2C2C=CCC12 (stereo not given)	none (no result: PK Bst)
CC1C(C#N)=C(N)OC2=C1C(=O)CC(C)(C)C2 (stereo not given)	none (no result: PK Bst)
COc1ccc(-n2c(=O)c(CCc3ccccc3)nc3cnc(N4CCNCC4)nc32)cc1	none (no result: PK Bst)
O=C(COC(=O)c1cnccn1)c1ccc(Br)cc1	none (no result: PK Bst)
COc1cc2c(cc1OC)-c1cc(OCc3cccnc3)nc(=O)n1CC2	ERK AVP inh 13µM
N#C/C(=C(/N)Sc1ccc(N)cc1)c1ccccc1C(F)(F)F	ALOX15 inhib inconclusive, ERK AVP inh 0.316µM (no result: Hsp90 Hop PPI, Luciferase inh, Tau fil binding, PK Bst)
COc1ccc2nc(NCc3ccccc3)[nH]c2c1	Luciferase inh 16µM (no result: PK Bst)
CCC(C)[C@@H](C(=O)Nc1ccc2c(c1)OCO2)N1Cc2ccccc2C1=O (stereo not given in full)	Tau fil binding 25µM, ERK AVP inh inconclusive (no result: PK Bst)
N[C@@H](COP(=O)(O)O)C(=O)O	Tau fil binding inconclusive (no result: PK Bst)
O=C(c1cccc(F)c1)N1CCC2(CC1)CN(c1cccc(-c3ccccc3)c1)C2	Hsp90 Hop PPI inconclusive, ERK AVP inh inconclusive (no result: PK Bst)
COc1ccc(-c2cn3c(n2)CCC3)cc1	Luciferase inh 15.8µM (no result: PK Bst)
CC1(C)O[C@@H]2O[C@H]([C@@H]3COC(C)(C)O3)[C@H](N)[C@H]2O1	none (no result: PK Bst)
COc1ccccc1CNc1cc(-c2cccc(C#N)c2)ncn1	ERK AVP inh inconclusive (no result: PK Bst)
O=C(CSc1nnc2sc3ccccc3n12)c1ccco1	Luciferase inh 15.8µM
Cc1ccc2c(c1C)NC(C(=O)O)C1CC=CC21 (stereo not given)	ALOX15 inhib inconclusive, Tau fil binding 3.2µM
COc1cc(C2C(C#N)=C(N)Oc3cc(N(C)C)ccc32)cc2c1OCO2 (stereo not given)	ALOX15 inhib 25µM, ERK AVP inh inconclusive
CC(C)N(CCC(=O)c1ccc2ccccc2c1)Cc1ccccc1	ALOX15 inhib inconclusive, ERK AVP inh 32µM (no result: PK Bst)
CC(=O)OCCC(C)CCC=C(C)C (stereo not given)	ALOX15 inhib 10µM (no result: Hsp90 Hop PPI, Luciferase inh, Tau fil binding, PK Bst)
COC(=O)c1[nH]c2ccc(C)cc2c1NC(=O)CN1CCN(c2ccccc2)CC1	ERK AVP inh 13µM
C=C(CO)[C@H]1Cc2c(ccc3c2O[C@H]2COc4cc(OC)c(OC)cc4[C@@H]2C3=O)O1	Tau fil binding inconclusive (no result: ALOX15 inhib, PK Bst, ERK AVP inh)
CC(C)(C)OC(=O)NCCCCCc1nnc(SCC(=O)Nc2cccc(Cl)c2)o1	ERK AVP inh 25.1µM
CCOc1ccc(-c2cc(C(=O)NCCCN3CCN(CC)CC3)c3ccccc3n2)cc1	Luciferase inh 13µM, PK Bst 10
O=c1ccsn1Cc1ccccc1	Luciferase inh 20µM, ALOX15 inhib inconclusive
Cc1c(N=Cc2nc3ccccc3n2C)c(=O)n(-c2ccccc2)n1C	Luciferase inh 4µM (no result: PK Bst)
CCO[Si](CCCN)(OCC)OCC	none (no result: Luciferase inh, PK Bst)
CC(C)(C(=O)O)c1ccc(C(O)CCCN2CCC(C(O)(c3ccccc3)c3ccccc3)CC2)cc1 (stereo not given)	ALOX15 inhib 20µM! (no result: Hsp90 Hop PPI, Luciferase inh, Tau fil binding, PK Bst)
CC(=O)O[C@H]1CC[C@@]2(C)[C@@H](CC[C@@]3(C)[C@H]2C(=O)C=C2[C@H]4C[C@](C)(C(=O)OCCN5CCCCC5)CC[C@]4(C)CC[C@@]23C)C1(C)C	none (no result: ALOX15 inhib, PK Bst, ERK AVP inh)
CCc1ccccc1OC[C@@H](O)CN[C@H]1CCCc2ccccc21	Tau fil binding 13µM (no result: PK Bst)
O=C(N/N=C\c1ccc2c(c1)CCC2)c1ccccc1O	Luciferase inh 3.2µM, ERK AVP inh inconclusive (no result: PK Bst)
Cc1ccc(CNC(=O)c2ccc(Br)o2)cc1	none (no result: PK Bst)
CN(C)C=Nc1ccc2nn(-c3ccccc3)nc2c1	none (no result: Hsp90 Hop PPI, Luciferase inh, Tau fil binding, PK Bst, ERK AVP inh)
CC(C)C[C@@H](CC(=O)N[C@@H](CCC(=O)O)CC(=O)O)NC(=O)[C@@H]1CNCC[C@H]1NC(=O)C[C@@H](NC(=O)C[C@H](Cc1c[nH]c2ccccc12)NC(=O)[C@@H]1CNCC[C@H]1N)C(C)C	none (no result: Luciferase inh, ALOX15 inhib, PK Bst, ERK AVP inh)
COc1ccccc1C(=O)n1nc(-c2ccc(Cl)cc2)nc1N	ALOX15 inhib 13µM
CCOc1ccc(OCC)c2sc(C)nc12	PK Bst 3.4, ERK AVP inh inconclusive
O=C(Cn1nnc(-c2ccccc2-n2cnnn2)n1)NCc1ccccc1	none
CCCCN(C)c1nc(-c2ccco2)c2c(c1C#N)CC(C)(C)OC2	Hsp90 Hop PPI 25.1µM, ALOX15 inhib inconclusive (no result: PK Bst, ERK AVP inh)
CCOc1ccc2nc(N3CCCCCC3)sc2c1	Luciferase inh 13µM
O=C(O)c1ccccc1OP(=O)(O)O	none (no result: PK Bst)
OC(CCN1CCCC1)(c1ccccc1)C1CCCCC1 (stereo not given)	none (no result: Hsp90 Hop PPI, Tau fil binding)
O=C(O)c1ccc2c(c1C(=O)O)C(=O)OC2(c1ccc(O)cc1)c1ccc(O)cc1	none (no result: PK Bst)
Cc1ccc(N=Nc2ccc(N)cc2C)c(S(N)(=O)=O)c1	Tau fil binding 4µM (no result: PK Bst)
COC(=O)c1ccc(C(NC(=O)OCc2ccccc2)/C(=C/[C@@H](C)C(=O)NCc2nc3ccccc3s2)c2cccnc2)cc1 (stereo not given in full)	none (no result: Luciferase inh, PK Bst)
CN(C)C(=O)c1ccc(-c2ccc3ncnc(N4CCC(C(=O)O)CC4)c3c2)cc1	none (no result: PK Bst)
Cc1ccc(-c2nc(Nc3ccccc3)n[nH]2)cc1	Luciferase inh 13µM, PK Bst inconclusive
